Test results from publication PMC7862700, “An all-to-all approach to the identification of sequence-specific readers for epigenetic DNA modifications on cytosine”.

How the values were obtained:
Test in all cases: DAPPL (digital affinity profiling via proximity ligation, sequencing); 10 mM Tris-HCl pH 7.5, 50 mM NaCl, 1 mM DTT, 4% glycerol, room temperature, 30 min; GST-TFs on glutathione beads, 16-mer random dsDNA library, 0.1% formaldehyde crosslink after washing; high values mean tight binding
[1] = molecular target: T1, FLI1 (Homo sapiens, UniProt Q01543 1-452); conditions: protein: recombinant; tags: N-terminal GST; dsDNA, one strand shown
T1 sequence: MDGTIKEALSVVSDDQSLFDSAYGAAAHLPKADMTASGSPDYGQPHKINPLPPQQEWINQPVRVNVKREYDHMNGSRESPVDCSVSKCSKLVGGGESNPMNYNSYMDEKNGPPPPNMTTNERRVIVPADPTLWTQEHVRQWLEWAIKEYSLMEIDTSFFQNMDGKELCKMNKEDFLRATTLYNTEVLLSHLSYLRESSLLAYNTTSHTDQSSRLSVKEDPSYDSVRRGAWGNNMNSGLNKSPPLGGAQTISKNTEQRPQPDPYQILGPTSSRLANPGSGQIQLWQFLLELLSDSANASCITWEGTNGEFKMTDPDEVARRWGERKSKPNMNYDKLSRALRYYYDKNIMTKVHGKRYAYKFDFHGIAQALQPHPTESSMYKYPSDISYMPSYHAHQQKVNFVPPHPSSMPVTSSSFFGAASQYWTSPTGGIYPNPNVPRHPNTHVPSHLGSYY
Method in brief: (§1)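 Binding signal is defined as a hexamer's read frequency for one factor over its frequency for the tag-only sample. To obtain reads, GST-fused human transcription factors were expressed in yeast, captured on glutathione beads, barcoded with DNA and pooled with that sample. Pools met 200 nmole of a 16-mer random double-stranded DNA library in Tris/NaCl/DTT/glycerol buffer for 30 min at room temperature before washing, 0.1% formaldehyde crosslinking, proximity ligation (BsaI/T4 ligase, 1 h, 37 °C), PCR and Illumina NextSeq500 sequencing.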

[2] = molecular target: T2, ELK1 (Homo sapiens, UniProt P19419 1-428); conditions: protein: recombinant; tags: N-terminal GST; dsDNA, one strand shown
T2 sequence: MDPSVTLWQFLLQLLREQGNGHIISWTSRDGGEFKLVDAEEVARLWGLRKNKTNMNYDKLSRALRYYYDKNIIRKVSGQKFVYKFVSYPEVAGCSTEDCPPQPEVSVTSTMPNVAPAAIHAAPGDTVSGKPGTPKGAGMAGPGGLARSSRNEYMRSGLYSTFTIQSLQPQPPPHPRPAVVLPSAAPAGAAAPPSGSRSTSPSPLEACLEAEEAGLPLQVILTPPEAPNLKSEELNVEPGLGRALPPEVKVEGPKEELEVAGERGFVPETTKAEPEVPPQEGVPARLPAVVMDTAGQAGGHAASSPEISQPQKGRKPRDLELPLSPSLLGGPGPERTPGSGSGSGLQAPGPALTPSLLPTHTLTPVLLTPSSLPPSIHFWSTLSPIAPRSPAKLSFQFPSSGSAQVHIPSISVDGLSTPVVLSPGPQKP
Method in brief: as §1

[3] = molecular target: T3, GABPA (Homo sapiens, UniProt Q06546 1-454); conditions: protein: recombinant; tags: N-terminal GST; dsDNA, one strand shown
T3 sequence: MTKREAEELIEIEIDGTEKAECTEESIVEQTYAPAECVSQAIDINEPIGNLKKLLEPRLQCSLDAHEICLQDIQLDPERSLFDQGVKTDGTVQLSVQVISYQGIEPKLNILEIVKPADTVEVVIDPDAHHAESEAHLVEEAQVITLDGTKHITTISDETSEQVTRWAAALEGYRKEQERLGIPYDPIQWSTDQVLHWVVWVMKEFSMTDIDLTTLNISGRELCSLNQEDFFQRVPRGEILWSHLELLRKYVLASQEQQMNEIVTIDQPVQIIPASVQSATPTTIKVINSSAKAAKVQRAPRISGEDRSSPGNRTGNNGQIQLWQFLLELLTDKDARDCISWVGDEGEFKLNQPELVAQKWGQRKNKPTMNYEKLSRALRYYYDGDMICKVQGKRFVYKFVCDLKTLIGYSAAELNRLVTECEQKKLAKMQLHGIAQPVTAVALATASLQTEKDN
Method in brief: as §1

[4] = molecular target: T4, ERG (Homo sapiens, UniProt P11308 1-479); conditions: protein: recombinant; tags: N-terminal GST; dsDNA, one strand shown
T4 sequence: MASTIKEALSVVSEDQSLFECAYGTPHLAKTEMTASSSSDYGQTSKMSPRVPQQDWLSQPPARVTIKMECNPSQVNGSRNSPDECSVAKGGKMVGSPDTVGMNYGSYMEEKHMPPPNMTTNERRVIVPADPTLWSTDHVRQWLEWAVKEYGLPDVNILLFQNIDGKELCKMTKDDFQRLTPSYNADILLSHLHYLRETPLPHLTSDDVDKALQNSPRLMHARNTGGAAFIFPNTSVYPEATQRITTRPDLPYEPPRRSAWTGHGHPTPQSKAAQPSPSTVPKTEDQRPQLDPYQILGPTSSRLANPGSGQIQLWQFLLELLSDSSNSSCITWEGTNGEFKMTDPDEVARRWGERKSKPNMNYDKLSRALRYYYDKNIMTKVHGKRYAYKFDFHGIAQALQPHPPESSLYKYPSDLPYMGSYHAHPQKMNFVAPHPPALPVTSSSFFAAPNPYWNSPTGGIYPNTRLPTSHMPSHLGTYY
Method in brief: as §1

[5] = molecular target: ELF1 (Homo sapiens, UniProt P32519 1-619); conditions: protein: recombinant; tags: N-terminal GST; dsDNA, one strand shown
Chain of ELF1 (P32519 whole entry): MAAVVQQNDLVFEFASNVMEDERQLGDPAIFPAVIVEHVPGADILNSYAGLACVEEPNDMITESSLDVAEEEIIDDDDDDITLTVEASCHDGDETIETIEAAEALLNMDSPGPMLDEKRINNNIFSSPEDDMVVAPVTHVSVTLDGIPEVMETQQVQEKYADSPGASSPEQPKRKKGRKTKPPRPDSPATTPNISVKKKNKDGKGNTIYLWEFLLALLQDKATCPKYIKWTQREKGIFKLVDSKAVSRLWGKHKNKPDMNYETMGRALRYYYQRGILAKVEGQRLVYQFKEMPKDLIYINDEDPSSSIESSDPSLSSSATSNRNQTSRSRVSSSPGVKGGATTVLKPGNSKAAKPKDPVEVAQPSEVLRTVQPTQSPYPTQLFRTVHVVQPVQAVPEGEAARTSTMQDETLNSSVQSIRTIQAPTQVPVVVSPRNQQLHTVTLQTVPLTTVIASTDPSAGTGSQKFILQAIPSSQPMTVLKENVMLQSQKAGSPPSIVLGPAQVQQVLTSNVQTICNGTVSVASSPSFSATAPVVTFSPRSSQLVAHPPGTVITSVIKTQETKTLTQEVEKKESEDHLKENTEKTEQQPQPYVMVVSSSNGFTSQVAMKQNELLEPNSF
Method in brief: as §1

[6] = molecular target: T5, EHF (Homo sapiens, UniProt Q9NZC4 1-300); conditions: protein: recombinant; tags: N-terminal GST; dsDNA, one strand shown
T5 sequence: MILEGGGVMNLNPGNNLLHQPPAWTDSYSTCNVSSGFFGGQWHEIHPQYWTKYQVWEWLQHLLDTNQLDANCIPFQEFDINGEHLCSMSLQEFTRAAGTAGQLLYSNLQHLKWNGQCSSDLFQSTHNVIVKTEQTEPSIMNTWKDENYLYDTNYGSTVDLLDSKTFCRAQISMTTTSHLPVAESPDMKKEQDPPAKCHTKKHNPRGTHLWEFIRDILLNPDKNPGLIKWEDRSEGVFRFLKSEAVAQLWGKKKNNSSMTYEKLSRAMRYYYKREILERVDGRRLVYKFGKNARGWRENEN
Method in brief: as §1

[7] = molecular target: SPI1 (Homo sapiens, UniProt P17947 1-270); conditions: protein: recombinant; tags: N-terminal GST; dsDNA, one strand shown
Method in brief: as §1

[8] = molecular target: SPIB (Homo sapiens, UniProt Q01892 1-262); conditions: protein: recombinant; tags: N-terminal GST; dsDNA, one strand shown
Chain of SPIB (Q01892 whole entry): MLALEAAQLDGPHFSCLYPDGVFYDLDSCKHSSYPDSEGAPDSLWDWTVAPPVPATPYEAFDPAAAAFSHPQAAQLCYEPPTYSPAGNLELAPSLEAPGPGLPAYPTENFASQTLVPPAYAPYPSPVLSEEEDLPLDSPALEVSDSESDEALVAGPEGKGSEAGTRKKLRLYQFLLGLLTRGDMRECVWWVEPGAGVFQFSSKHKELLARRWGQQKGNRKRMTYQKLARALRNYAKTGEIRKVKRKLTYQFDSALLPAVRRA
Method in brief: as §1

[9] = molecular target: T6, ELK3 (Homo sapiens, UniProt P41970 1-407); conditions: protein: recombinant; tags: N-terminal GST; dsDNA, one strand shown
T6 sequence: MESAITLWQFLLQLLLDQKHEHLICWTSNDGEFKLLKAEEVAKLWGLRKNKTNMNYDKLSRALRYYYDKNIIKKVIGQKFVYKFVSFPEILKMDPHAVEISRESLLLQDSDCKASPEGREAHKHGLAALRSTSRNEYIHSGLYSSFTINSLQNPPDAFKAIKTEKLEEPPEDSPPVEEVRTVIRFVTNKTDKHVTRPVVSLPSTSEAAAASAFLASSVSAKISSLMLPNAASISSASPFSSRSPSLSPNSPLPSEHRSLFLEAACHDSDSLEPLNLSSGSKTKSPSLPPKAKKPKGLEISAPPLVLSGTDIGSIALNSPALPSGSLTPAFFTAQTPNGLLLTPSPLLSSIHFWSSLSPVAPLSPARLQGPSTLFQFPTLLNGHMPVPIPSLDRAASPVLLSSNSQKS
Method in brief: as §1

[10] = molecular target: T7, FEV (Homo sapiens, UniProt Q99581 1-238); conditions: protein: recombinant; tags: N-terminal GST; dsDNA, one strand shown
T7 sequence: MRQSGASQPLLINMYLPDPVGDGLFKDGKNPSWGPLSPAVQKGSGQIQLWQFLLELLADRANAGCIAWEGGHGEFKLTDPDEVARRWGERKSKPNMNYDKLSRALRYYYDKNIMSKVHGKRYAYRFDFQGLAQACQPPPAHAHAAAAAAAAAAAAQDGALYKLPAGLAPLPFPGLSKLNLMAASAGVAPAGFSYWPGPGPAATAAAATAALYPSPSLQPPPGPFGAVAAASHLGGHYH
Method in brief: as §1

[11] = molecular target: ETV5 (Homo sapiens, UniProt P41161 1-510); conditions: protein: recombinant; tags: N-terminal GST; dsDNA, one strand shown
Chain of ETV5 (P41161 whole entry): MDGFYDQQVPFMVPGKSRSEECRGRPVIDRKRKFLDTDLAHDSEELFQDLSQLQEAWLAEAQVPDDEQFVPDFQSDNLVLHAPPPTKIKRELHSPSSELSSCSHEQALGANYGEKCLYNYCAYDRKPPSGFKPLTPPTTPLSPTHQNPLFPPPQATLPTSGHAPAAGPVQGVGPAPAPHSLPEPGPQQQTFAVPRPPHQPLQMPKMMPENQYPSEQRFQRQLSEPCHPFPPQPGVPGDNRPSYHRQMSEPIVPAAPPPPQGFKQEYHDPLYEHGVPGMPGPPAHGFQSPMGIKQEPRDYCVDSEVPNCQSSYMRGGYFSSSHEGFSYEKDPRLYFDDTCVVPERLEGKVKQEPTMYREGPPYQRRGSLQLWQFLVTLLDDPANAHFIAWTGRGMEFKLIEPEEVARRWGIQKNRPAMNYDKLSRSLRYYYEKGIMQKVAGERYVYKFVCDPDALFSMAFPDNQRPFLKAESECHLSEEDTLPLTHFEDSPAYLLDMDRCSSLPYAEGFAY
Method in brief: as §1

[12] = molecular target: HSF1 (Homo sapiens, UniProt Q00613 1-529); conditions: protein: recombinant; tags: N-terminal GST; chain copies: 3; dsDNA, one strand shown
Chain of HSF1 (Q00613 whole entry): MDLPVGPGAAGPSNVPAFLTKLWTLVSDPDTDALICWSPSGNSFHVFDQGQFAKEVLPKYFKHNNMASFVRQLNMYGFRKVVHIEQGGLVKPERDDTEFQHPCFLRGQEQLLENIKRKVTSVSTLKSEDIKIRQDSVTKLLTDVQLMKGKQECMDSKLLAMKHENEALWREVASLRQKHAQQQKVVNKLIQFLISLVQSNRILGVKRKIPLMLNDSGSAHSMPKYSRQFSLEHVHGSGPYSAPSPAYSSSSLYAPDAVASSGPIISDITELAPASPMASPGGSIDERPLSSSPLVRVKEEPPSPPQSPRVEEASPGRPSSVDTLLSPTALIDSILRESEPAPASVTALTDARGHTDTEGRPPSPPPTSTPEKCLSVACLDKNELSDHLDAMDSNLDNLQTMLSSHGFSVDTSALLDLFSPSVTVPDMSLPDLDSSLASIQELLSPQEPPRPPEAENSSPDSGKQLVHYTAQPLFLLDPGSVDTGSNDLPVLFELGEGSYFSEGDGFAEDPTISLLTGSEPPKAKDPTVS
Method in brief: as §1

[13] = molecular target: T8, SPIC (Homo sapiens, UniProt Q8N5J4 1-248); conditions: protein: recombinant; tags: N-terminal GST; dsDNA, one strand shown
T8 sequence: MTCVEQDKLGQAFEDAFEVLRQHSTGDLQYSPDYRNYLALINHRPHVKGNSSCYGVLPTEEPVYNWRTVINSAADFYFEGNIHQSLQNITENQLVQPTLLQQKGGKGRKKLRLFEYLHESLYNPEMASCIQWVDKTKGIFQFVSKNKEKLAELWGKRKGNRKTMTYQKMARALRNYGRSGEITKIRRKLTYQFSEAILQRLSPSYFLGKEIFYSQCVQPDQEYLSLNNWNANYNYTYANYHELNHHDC
Method in brief: as §1

[14] = molecular target: ELF4 (Homo sapiens, UniProt Q99607 1-663); conditions: protein: recombinant; tags: N-terminal GST; dsDNA, one strand shown
Chain of ELF4 (Q99607 whole entry): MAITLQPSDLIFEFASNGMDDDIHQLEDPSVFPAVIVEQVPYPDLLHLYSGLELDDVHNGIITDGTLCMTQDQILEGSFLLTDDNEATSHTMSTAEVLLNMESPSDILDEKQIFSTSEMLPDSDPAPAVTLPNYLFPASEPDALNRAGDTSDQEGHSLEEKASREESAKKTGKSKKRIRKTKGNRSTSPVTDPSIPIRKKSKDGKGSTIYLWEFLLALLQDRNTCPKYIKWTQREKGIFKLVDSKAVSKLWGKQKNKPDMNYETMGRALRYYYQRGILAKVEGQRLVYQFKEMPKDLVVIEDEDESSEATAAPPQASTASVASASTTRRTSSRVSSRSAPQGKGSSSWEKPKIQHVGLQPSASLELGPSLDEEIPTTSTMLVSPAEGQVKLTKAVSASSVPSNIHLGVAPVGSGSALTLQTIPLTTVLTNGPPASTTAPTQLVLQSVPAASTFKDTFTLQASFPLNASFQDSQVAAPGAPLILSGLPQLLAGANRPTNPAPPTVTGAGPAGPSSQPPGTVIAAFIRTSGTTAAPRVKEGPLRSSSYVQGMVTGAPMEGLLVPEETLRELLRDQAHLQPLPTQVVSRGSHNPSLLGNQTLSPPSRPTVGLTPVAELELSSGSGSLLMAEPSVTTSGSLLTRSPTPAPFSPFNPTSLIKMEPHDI
Method in brief: as §1

[15] = molecular target: T9, ELK4 (Homo sapiens, UniProt P28324-2 1-405); conditions: protein: recombinant; tags: N-terminal GST; dsDNA, one strand shown
T9 sequence: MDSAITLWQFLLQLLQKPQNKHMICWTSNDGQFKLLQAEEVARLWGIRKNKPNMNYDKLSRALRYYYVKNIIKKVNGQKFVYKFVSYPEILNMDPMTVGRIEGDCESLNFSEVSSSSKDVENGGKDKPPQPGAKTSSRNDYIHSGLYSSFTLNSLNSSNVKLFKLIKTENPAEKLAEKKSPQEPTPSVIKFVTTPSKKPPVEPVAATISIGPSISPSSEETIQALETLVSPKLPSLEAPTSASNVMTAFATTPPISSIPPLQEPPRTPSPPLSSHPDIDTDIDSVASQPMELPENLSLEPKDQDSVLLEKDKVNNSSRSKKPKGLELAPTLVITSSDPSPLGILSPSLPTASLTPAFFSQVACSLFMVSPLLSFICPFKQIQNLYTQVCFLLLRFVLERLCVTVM
Method in brief: as §1

[16] = molecular target: T10, ETV2 (Homo sapiens, UniProt O00321 1-342); conditions: protein: recombinant; tags: N-terminal GST; dsDNA, one strand shown
T10 sequence: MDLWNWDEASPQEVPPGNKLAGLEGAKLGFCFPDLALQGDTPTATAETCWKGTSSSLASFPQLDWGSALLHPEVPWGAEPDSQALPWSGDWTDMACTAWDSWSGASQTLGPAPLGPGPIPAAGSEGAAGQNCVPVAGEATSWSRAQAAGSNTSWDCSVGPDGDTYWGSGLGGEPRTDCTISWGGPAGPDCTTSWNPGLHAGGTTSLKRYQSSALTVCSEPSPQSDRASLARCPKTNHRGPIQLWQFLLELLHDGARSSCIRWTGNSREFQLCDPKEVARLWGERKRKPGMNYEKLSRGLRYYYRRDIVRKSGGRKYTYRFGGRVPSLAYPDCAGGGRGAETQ
Method in brief: as §1

[17] = molecular target: T11, ELF3 (Homo sapiens, UniProt P78545 1-371); conditions: protein: recombinant; tags: N-terminal GST; dsDNA, one strand shown
T11 sequence: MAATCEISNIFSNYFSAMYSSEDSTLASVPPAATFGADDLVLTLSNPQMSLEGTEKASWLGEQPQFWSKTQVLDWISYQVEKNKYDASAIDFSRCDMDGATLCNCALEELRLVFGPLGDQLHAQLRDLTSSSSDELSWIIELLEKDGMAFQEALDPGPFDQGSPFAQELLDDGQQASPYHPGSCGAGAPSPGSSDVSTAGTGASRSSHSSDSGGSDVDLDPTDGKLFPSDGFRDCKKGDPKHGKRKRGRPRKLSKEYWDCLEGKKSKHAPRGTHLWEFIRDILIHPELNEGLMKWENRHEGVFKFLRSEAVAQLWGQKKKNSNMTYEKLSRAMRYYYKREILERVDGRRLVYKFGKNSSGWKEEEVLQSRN
Method in brief: as §1

[18] = molecular target: CRX (Homo sapiens, UniProt O43186 1-299); conditions: protein: recombinant; tags: N-terminal GST; dsDNA, one strand shown
Chain of CRX (O43186 whole entry): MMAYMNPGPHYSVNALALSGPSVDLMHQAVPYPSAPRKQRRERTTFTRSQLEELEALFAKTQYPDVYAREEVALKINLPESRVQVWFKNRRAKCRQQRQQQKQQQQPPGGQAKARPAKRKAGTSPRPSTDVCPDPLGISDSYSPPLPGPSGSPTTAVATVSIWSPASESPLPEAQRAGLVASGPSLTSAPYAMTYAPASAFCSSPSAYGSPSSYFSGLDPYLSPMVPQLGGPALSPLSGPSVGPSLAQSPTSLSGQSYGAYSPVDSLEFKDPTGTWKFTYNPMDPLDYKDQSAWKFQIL
Method in brief: as §1

[19] = molecular target: ETV1 (Homo sapiens, UniProt P50549 1-477); conditions: protein: recombinant; tags: N-terminal GST; dsDNA, one strand shown
Chain of ETV1 (P50549 whole entry): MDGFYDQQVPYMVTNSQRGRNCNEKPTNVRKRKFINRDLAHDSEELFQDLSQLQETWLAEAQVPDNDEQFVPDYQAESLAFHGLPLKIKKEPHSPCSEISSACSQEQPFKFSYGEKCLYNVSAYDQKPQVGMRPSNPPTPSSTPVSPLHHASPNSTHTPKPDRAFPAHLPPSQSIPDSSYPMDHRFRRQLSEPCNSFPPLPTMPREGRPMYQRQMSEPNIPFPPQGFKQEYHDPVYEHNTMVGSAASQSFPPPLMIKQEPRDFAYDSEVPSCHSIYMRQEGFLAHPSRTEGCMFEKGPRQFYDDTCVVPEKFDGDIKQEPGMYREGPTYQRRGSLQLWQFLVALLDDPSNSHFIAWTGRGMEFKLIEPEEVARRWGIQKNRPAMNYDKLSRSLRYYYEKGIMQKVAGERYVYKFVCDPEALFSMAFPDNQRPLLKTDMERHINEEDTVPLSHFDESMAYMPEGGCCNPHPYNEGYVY
Method in brief: as §1

TGCGAT
binding signal [1]: 1.12 fold enrichment (6-mer frequency, TF over GST control) | binding signal [2]: 1.12 fold enrichment (6-mer frequency, TF over GST control) | binding signal [3]: 1.28 fold enrichment (6-mer frequency, TF over GST control) | binding signal [4]: 1.18 fold enrichment (6-mer frequency, TF over GST control) | binding signal [5]: 1.16 fold enrichment (6-mer frequency, TF over GST control) | binding signal [6]: 1.19 fold enrichment (6-mer frequency, TF over GST control) | binding signal [7]: 1.2 fold enrichment (6-mer frequency, TF over GST control) | binding signal [8]: 1.08 fold enrichment (6-mer frequency, TF over GST control) | binding signal [9]: 1.31 fold enrichment (6-mer frequency, TF over GST control) | binding signal [10]: 1.08 fold enrichment (6-mer frequency, TF over GST control) | binding signal [11]: 1.1 fold enrichment (6-mer frequency, TF over GST control) | binding signal [12]: 1.23 fold enrichment (6-mer frequency, TF over GST control) | binding signal [13]: 1.3 fold enrichment (6-mer frequency, TF over GST control) | binding signal [14]: 1.2 fold enrichment (6-mer frequency, TF over GST control) | binding signal [15]: 1.2 fold enrichment (6-mer frequency, TF over GST control) | binding signal [16]: 1.17 fold enrichment (6-mer frequency, TF over GST control) | binding signal [17]: 1.03 fold enrichment (6-mer frequency, TF over GST control) | binding signal [18]: 1.43 fold enrichment (6-mer frequency, TF over GST control) | binding signal [19]: 1.06 fold enrichment (6-mer frequency, TF over GST control)
